In the library only some 3% were active in any assay of this set; here they are far more common.
MITF TRPM1 HTS: MITF TRPM1 promoter activation in melanoma cells | AID 588334 | 300,000 tested, 0.75% active | activation, % at 12.5 µM | SK-MEL-5 TRPM1-promoter luciferase, 24 h; % of positive control, neutral wells = 0;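 active means mean activation of at least 80% with every replicate also reaching 80%; inconclusive means mean reaches 80% but some replicate falls short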;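 further: 0% = neutral control wells and 100% = parthenolide positive control wells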
Vif imaging: HIV Vif inhibition. HEK293T cells, Vif self-association by quenched fluorescence, imaging, 24 h. inhibition, % at 7.49 µM. 340,000 tested, 0.35% active. AID 602346; in the data active means inhibition above about 50%, passing the limit was not always enough; inconclusive means no clear call, values can overlap the other calls; inactive means below about 31%
PfHsp90 yeast 2: reduces growth (ATP signal) of yeast expressing P. falciparum Hsp90; S. cerevisiae expressing PfHsp90, BacTiter-Glo ATP, 48 h; yeast lacking PDR1 and PDR3 efflux regulators; inhibition, % at 9.4 µM; 310,000 tested, 0.32% active; AID 504621;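 active means every replicate shows inhibition above about 80%, whatever the replicate mean, limit read from the data; inconclusive means mean inhibition reaches the set limit but some replicate falls short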;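 further: 0% = DMSO neutral controls and 100% = 20 µM radicicol positive controls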
Wnt bcat act: activators of Wnt/beta-catenin signaling. AID 743398. 300,000 tested, 1.2% active. Wnt/beta-catenin reporter cell assay, activator, plate reader. activation, % at 9.35 µM; in the data active means activation above about 30%, passing the limit was not always enough; inconclusive means no clear call, values can overlap the other calls;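 further: 0% = neutral control wells and 100% = positive control wells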
N-glyco inh: N-linked glycosylation inhibition. D54 ERlucT glycosylation luciferase reporter, 24 h; percent of 100 nM tunicamycin response. 360,000 tested, 0.23% active. reporter increase, % at 12.5 µM;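 active means mean luciferase reporter signal, scaled so untreated is 0 and the glycosylation-blocking control 100, at or above a set limit in every replicate; inconclusive means mean reaches the limit but not every replicate does; inactive means mean below the limit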;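 further: luciferase carries N-glycosylation sites so blocking glycosylation raises the light; 0% = median of neutral control wells and 100% = median of 100 nM tunicamycin wells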
esBAF inh: SWI/SNF esBAF complex inhibition; reporter increase, % at 12.5 µM; mouse ES cells, Bmi1-luciferase knock-in reporter, 24 h; 100% = twice the neutral-well signal; 350,000 tested, 2% active; in the data active means activation above about 40%; inconclusive means no clear call, values can overlap the other calls;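 further: 0% = median of the plate's neutral control wells and 100% = double that signal; a rise in the Bmi1 reporter signal indicates esBAF inhibition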
Starred values were filed as active, the others as inactive; ? = inconclusive; / = no result shown; ! = a repeat was not active.

SMILES | MITF TRPM1 HTS | Vif imaging | PfHsp90 yeast 2 | Wnt bcat act | N-glyco inh | esBAF inh
NC(=O)c1ccccc1N/C=C/C(=O)c1cccs1 | 35 | -3 | -2 | / | -11 | -8
CCOc1cccc(C(=O)Nc2ccc3oc(Cc4ccc(Cl)cc4)nc3c2)c1 | -16 | 56* | 6 | / | -6 | 1
CCCCCN1CC(O)=C(c2nc3ccccc3[nH]2)C1=N | 52 | 6 | -1 | 7 | 1 | /
C[C@H]1CN([C@@H](C)CO)C(=O)Cc2cc(NS(=O)(=O)c3ccc(F)cc3)ccc2O[C@@H]1CN(C)C(=O)NC1CCCCC1 | / | / | / | / | / | -4
Cc1cccc(NC(=O)/C(C#N)=C/c2cn(CC(=O)NCc3ccco3)c3ccccc23)c1C | -29 | 72* | -5 | -7 | -5 | 8
COc1cc(SC)ccc1C(=O)Nc1cccc(C2OCCCO2)c1 | 75 | -11 | 0 | -5 | 4 | 68*
CC1CN(S(=O)(=O)c2cccc(C(=O)NNC(=O)C(C)Oc3ccccc3F)c2)CC(C)O1 (stereo not given) | -2 | / | / | 3 | -2 | 0
Cc1cc(NC(=O)CSc2nc3ccccc3c(=O)n2-c2ccccc2)no1 | -1 | 55* | 10 | / | 2 | /
O=C(c1ccc(-c2ccc(Cl)cc2Cl)o1)N1CCOCC1 | 147* | -3 | -4 | 54* | -4 | 56*
COc1ccc(Cc2c(-c3cccc(Cl)c3)nc3ccc(C)cn23)c(C)c1 | / | / | / | 18 | -3 | 56*
CC1(C)CC(=O)C2=C(C1)Nc1ccccc1N(C(=O)C1CC1)C2c1ccco1 (stereo not given) | -6 | 52* | -4 | 5 | 0 | -3
CC(C)N=c1scc(-c2cccs2)n1/N=C/c1ccc(O)c(O)c1O | 3 | 17 | 106* | / | 8 | /
O=C(CCN1C(=O)/C(=C/c2cccs2)SC1=S)NC1=NCCS1 | -8 | -3 | 106* | / | 2 | /
C=CCNC(=O)c1ccc(CN2CCC(Cc3ccccc3)CC2)cc1 | / | 0 | 8 | 5 | -2 | -6
COCCNC(=O)C[C@@H]1CC[C@@H](NC(=O)NC2CCCC2)[C@H](CO)O1 | / | / | / | / | / | -2
O=C(Nc1ncccc1O)c1ccc2ccccc2c1 | 4 | 6 | -5 | 63* | -14 | -43
O=C(C1CCN(S(=O)(=O)c2cc(Cl)ccc2Cl)CC1)N1CCOCC1 | -5 | 10 | -1 | -2 | 4 | -1
COc1ccccc1NC(=O)Nc1ccc2c(c1)CCC2 | 112* | / | 35 | 19 | -4 | /
CCCCn1c(N)c(N(CCOC)C(=O)C2CC(=O)N(Cc3ccco3)C2)c(=O)[nH]c1=O (stereo not given) | -8 | 3 | 17 | -3 | 2 | 0
CCn1cc(SCC(=O)N2CCOCC2)c2ccccc21 | 39 | / | 3 | 16 | -3 | 52*
CCOc1ccc(CNC(=O)C(CC)n2nc(C)n3c(cc4occc43)c2=O)cc1OC (stereo not given) | -9 | -9 | 5 | / | 0 | -5
N#CCc1nc(CSc2nc3ccccc3o2)cs1 | 55 | 1 | 7 | -3 | -2 | 102*
C#CCn1cnc2c(cnn2-c2ccc(C)c(C)c2)c1=O | 66 | -9 | 16 | / | 1 | 66*
Cn1c(SCC(=O)Nc2cccc(S(=O)(=O)N3CCOCC3)c2)nnc1-c1ccncc1 | -4 | 9 | -9 | -1 | 1 | /
NC(=O)C1(c2ccccc2)CCCN1C(=O)c1ccc(Br)cc1 (stereo not given) | 3 | -5 | -3 | -1 | -2 | -7
SMILES | MITF TRPM1 HTS | Vif imaging | PfHsp90 yeast 2 | Wnt bcat act | N-glyco inh | esBAF inh
CC(=O)Oc1ccc(Oc2ccc(-c3noc(C)n3)cc2)cc1 | / | 12 | -7 | 48* | -2 | 20
CSc1ccc(/C=C/C(=O)c2ccc(O)cc2)cc1 | 94* | 0 | -16 | / | 6 | /
COc1ccccc1Nc1nc(C)cs1 | 89*! | 1 | -29 | 0 | 2 | 16
Cc1ccc(-c2nc(-c3ccncc3)no2)cc1Cl | / | -2 | -37 | 8 | -3 | 34
C[C@@H]1CN([C@H](C)CO)C(=O)c2cccc(NS(=O)(=O)c3cn(C)cn3)c2O[C@@H]1CN(C)Cc1ccc2c(c1)OCO2 | / | / | / | / | / | 1
CC(=O)n1c(=O)oc2ccccc21 | 13 | -2 | -15 | 4 | 2 | 2
COc1ccccc1NC(=O)Nc1ccc(C(N)=O)cc1 | 11 | 1 | 4 | 9 | 0 | /
c1ccc(-c2cc3ccccc3nc2N2CCCC2)cc1 | -19 | 5 | / | / | 0 | /
COc1ccc(-c2nc(C#N)c(NCCN(C)C)o2)cc1 | 7 | 6 | 13 | 2 | -1 | -5
Cc1ccccc1C(=O)NC1CCN(C(=O)NCc2ccccc2)CC1 | -2 | 3 | -6 | -1 | -1 | 2
